Data on 20 molecules can be found in the supplement of paper PMC6992640.

This assay concerns WHIM30 (cells of a triple-negative basal-like breast cancer xenograft). Kind of assay: cell viability of combination (% of vehicle); higher = less cytotoxic. The note with it: 1 µM; 72 h; partner dose: 10 nM. How it is done: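 PDX cells were treated for 72 h with each drug at 1 µM plus carfilzomib (10 nM; 100 nM for WHIM2). Luciferase viability is expressed as percent of vehicle.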
`CN(C)c1ccc(O)c2c1CC1CC3C(N(C)C)C(=O)C(C(N)=O)=C(O)C3(O)C(=O)C1=C2O.Cl` (stereo not given) [Minocycline HCl] + CC(C)C[C@H](NC(=O)[C@H](CCc1ccccc1)NC(=O)CN1CCOCC1)C(=O)N[C@@H](Cc1ccccc1)C(=O)N[C@@H](CC(C)C)C(=O)[C@@]1(C)CO1 [Carfilzomib]: the “cell viability of combination” value was determined as 26.4.
To `Clc1ccc(C(Cn2ccnc2)OCc2c(Cl)cccc2Cl)c(Cl)c1.O=[N+]([O-])O` (stereo not given) [Isoconazole nitrate] + CC(C)C[C@H](NC(=O)[C@H](CCc1ccccc1)NC(=O)CN1CCOCC1)C(=O)N[C@@H](Cc1ccccc1)C(=O)N[C@@H](CC(C)C)C(=O)[C@@]1(C)CO1 [Carfilzomib] belongs 16.4; to `COc1cc(C(=O)NS(=O)(=O)c2ccccc2C)ccc1Cc1cn(C)c2ccc(NC(=O)OC3CCCC3)cc12` [Zafirlukast] + CC(C)C[C@H](NC(=O)[C@H](CCc1ccccc1)NC(=O)CN1CCOCC1)C(=O)N[C@@H](Cc1ccccc1)C(=O)N[C@@H](CC(C)C)C(=O)[C@@]1(C)CO1 [Carfilzomib], 17.9; to `CCCCCCCCCCCCCCCCOP(=O)([O-])OCC[N+](C)(C)C` [Miltefosine] + CC(C)C[C@H](NC(=O)[C@H](CCc1ccccc1)NC(=O)CN1CCOCC1)C(=O)N[C@@H](Cc1ccccc1)C(=O)N[C@@H](CC(C)C)C(=O)[C@@]1(C)CO1 [Carfilzomib], 22.7.
To `COc1cc2nccc(Oc3ccc(NC(=O)NC4CC4)c(Cl)c3)c2cc1C(N)=O` [Lenvatinib (E7080)] + CC(C)C[C@H](NC(=O)[C@H](CCc1ccccc1)NC(=O)CN1CCOCC1)C(=O)N[C@@H](Cc1ccccc1)C(=O)N[C@@H](CC(C)C)C(=O)[C@@]1(C)CO1 [Carfilzomib] belongs 21.9; to `CNC(=O)c1cc(Oc2ccc(NC(=O)Nc3ccc(Cl)c(C(F)(F)F)c3)c(F)c2)ccn1.Cl` [Regorafenib hydrochloride] + CC(C)C[C@H](NC(=O)[C@H](CCc1ccccc1)NC(=O)CN1CCOCC1)C(=O)N[C@@H](Cc1ccccc1)C(=O)N[C@@H](CC(C)C)C(=O)[C@@]1(C)CO1 [Carfilzomib], 32.8.
Consider `Cc1c(Cl)cccc1Nc1ccccc1C(=O)O` [Tolfenamic Acid] + CC(C)C[C@H](NC(=O)[C@H](CCc1ccccc1)NC(=O)CN1CCOCC1)C(=O)N[C@@H](Cc1ccccc1)C(=O)N[C@@H](CC(C)C)C(=O)[C@@]1(C)CO1 [Carfilzomib], for which the “cell viability of combination” value worked out at 20.7.
To `CO[C@H]1/C=C/O[C@@]2(C)Oc3c(C)c(O)c4c(O)c(c(/C=N/N5CCN(C6CCCC6)CC5)c(O)c4c3C2=O)NC(=O)/C(C)=C\C=C\[C@H](C)[C@H](O)[C@@H](C)[C@@H](O)[C@@H](C)[C@H](OC(C)=O)[C@@H]1C` [Rifapentine] + CC(C)C[C@H](NC(=O)[C@H](CCc1ccccc1)NC(=O)CN1CCOCC1)C(=O)N[C@@H](Cc1ccccc1)C(=O)N[C@@H](CC(C)C)C(=O)[C@@]1(C)CO1 [Carfilzomib] belongs 21.9; to `CCOc1cc2ncc(C#N)c(Nc3ccc(F)c(Cl)c3)c2cc1NC(=O)C=CCN(C)C` [Pelitinib (EKB-569)] + CC(C)C[C@H](NC(=O)[C@H](CCc1ccccc1)NC(=O)CN1CCOCC1)C(=O)N[C@@H](Cc1ccccc1)C(=O)N[C@@H](CC(C)C)C(=O)[C@@]1(C)CO1 [Carfilzomib], 5.92; to `O=C1C=CC=CC1=C1NC(=C2C=CC=CC2=O)N(c2ccc(C(=O)O)cc2)N1` [Deferasirox] + CC(C)C[C@H](NC(=O)[C@H](CCc1ccccc1)NC(=O)CN1CCOCC1)C(=O)N[C@@H](Cc1ccccc1)C(=O)N[C@@H](CC(C)C)C(=O)[C@@]1(C)CO1 [Carfilzomib], 23.7.
Regarding `CC[C@@H]1/C=C(\C)C[C@H](C)C[C@H](OC)[C@H]2O[C@@](O)(C(=O)C(=O)N3CCCC[C@H]3C(=O)O[C@H](/C(C)=C/[C@@H]3CC[C@H](Cl)[C@H](OC)C3)[C@H](C)[C@@H](O)CC1=O)[C@H](C)C[C@@H]2OC` [Pimecrolimus] + CC(C)C[C@H](NC(=O)[C@H](CCc1ccccc1)NC(=O)CN1CCOCC1)C(=O)N[C@@H](Cc1ccccc1)C(=O)N[C@@H](CC(C)C)C(=O)[C@@]1(C)CO1 [Carfilzomib], the “cell viability of combination” value is 11.7.
With `Cl.OC(CNCC(O)C1CCc2cc(F)ccc2O1)C1CCc2cc(F)ccc2O1` (stereo not given) [Nebivolol] + CC(C)C[C@H](NC(=O)[C@H](CCc1ccccc1)NC(=O)CN1CCOCC1)C(=O)N[C@@H](Cc1ccccc1)C(=O)N[C@@H](CC(C)C)C(=O)[C@@]1(C)CO1 [Carfilzomib] the figure was 21.2; with `CC1CC(=O)NN=C1c1ccc(NN=C(C#N)C#N)cc1` (stereo not given) [Levosimendan] + CC(C)C[C@H](NC(=O)[C@H](CCc1ccccc1)NC(=O)CN1CCOCC1)C(=O)N[C@@H](Cc1ccccc1)C(=O)N[C@@H](CC(C)C)C(=O)[C@@]1(C)CO1 [Carfilzomib], 21.5.
`CC(C)c1nc(CN(C)C(=O)NC(C(=O)NC(Cc2ccccc2)CC(O)C(Cc2ccccc2)NC(=O)OCc2cncs2)C(C)C)cs1` (stereo not given) [Ritonavir] + CC(C)C[C@H](NC(=O)[C@H](CCc1ccccc1)NC(=O)CN1CCOCC1)C(=O)N[C@@H](Cc1ccccc1)C(=O)N[C@@H](CC(C)C)C(=O)[C@@]1(C)CO1 [Carfilzomib]: the “cell viability of combination” value amounted to 27.3.
As to `CCOc1nc2cccc(C(=O)OC(C)OC(=O)OC3CCCCC3)c2n1Cc1ccc(-c2ccccc2-c2nn[nH]n2)cc1` (stereo not given) [Candesartan Cilexetil] + CC(C)C[C@H](NC(=O)[C@H](CCc1ccccc1)NC(=O)CN1CCOCC1)C(=O)N[C@@H](Cc1ccccc1)C(=O)N[C@@H](CC(C)C)C(=O)[C@@]1(C)CO1 [Carfilzomib], the “cell viability of combination” value was 18.9.
To `COC(=O)NC(C(=O)N1CCCC1c1ncc(-c2ccc(-c3ccc(-c4cnc(C5CCCN5C(=O)C(NC(=O)OC)C(C)C)[nH]4)cc3)cc2)[nH]1)C(C)C` (stereo not given) + CC(C)C[C@H](NC(=O)[C@H](CCc1ccccc1)NC(=O)CN1CCOCC1)C(=O)N[C@@H](Cc1ccccc1)C(=O)N[C@@H](CC(C)C)C(=O)[C@@]1(C)CO1 [Carfilzomib] belongs 25.3; to `Cl.Fc1ccc(C2CCNCC2COc2ccc3c(c2)OCO3)cc1` (stereo not given) [Paroxetine HCl] + CC(C)C[C@H](NC(=O)[C@H](CCc1ccccc1)NC(=O)CN1CCOCC1)C(=O)N[C@@H](Cc1ccccc1)C(=O)N[C@@H](CC(C)C)C(=O)[C@@]1(C)CO1 [Carfilzomib], 12.9.
With `CCN1CCN(Cc2ccc(Nc3ncc(F)c(-c4cc(F)c5nc(C)n(C(C)C)c5c4)n3)nc2)CC1.CS(=O)(=O)O` + CC(C)C[C@H](NC(=O)[C@H](CCc1ccccc1)NC(=O)CN1CCOCC1)C(=O)N[C@@H](Cc1ccccc1)C(=O)N[C@@H](CC(C)C)C(=O)[C@@]1(C)CO1 [Carfilzomib] the figure was 23.6; with `CC1=CC(=O)c2ccccc2C1=O` [Menadione] + CC(C)C[C@H](NC(=O)[C@H](CCc1ccccc1)NC(=O)CN1CCOCC1)C(=O)N[C@@H](Cc1ccccc1)C(=O)N[C@@H](CC(C)C)C(=O)[C@@]1(C)CO1 [Carfilzomib], 21.4; with `COc1ccc2cc1Oc1ccc(cc1)CC1c3c(cc4c(c3Oc3cc5c(cc3OC)CCN(C)C5C2)OCO4)CCN1C` (stereo not given) [Cepharanthine] + CC(C)C[C@H](NC(=O)[C@H](CCc1ccccc1)NC(=O)CN1CCOCC1)C(=O)N[C@@H](Cc1ccccc1)C(=O)N[C@@H](CC(C)C)C(=O)[C@@]1(C)CO1 [Carfilzomib], 9.41.
